From the supplement of paper PMC12669032

The molecules below were run on Bacteroides thetaiotaomicron (assay: growth AUC relative to DMSO control (median of replicates) (fraction); higher = more growth (less inhibition), active = hit call of the paper). Conditions: 20 µM; 24 h;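 active = AUC reduced over 20% with Padj below 0.05 in at least 2 of 3 replicates; inactive = otherwise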.
Procedure, shortened: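 Area under the growth curve was normalised to the plate median of solvent-only wells, except on the industrial chemical plate, where row and column medians were used. Curves came from gut bacterial monocultures grown anaerobically at 37 °C in mGAM with 20 µM compound (1% DMSO), starting at OD600 0.05 and read at OD600 every hour for 24 h. The minimum OD of each curve was set to 0, and values are medians of three biological replicates grown on separate days.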

SMILES | growth AUC
CON(C)C(=O)Nc1ccc(Cl)cc1 | 1.03 (inactive)
COCC(=O)N(c1c(C)cccc1C)C(C)C(=O)OC (configuration not stated) | 1.02 (inactive)
O=C1C[C@@H]2OCC=C3CN4CC[C@]56c7ccccc7N1[C@H]5[C@H]2[C@H]3C[C@H]46 | 0.964 (inactive)
CC(C)=CC1C(C(=O)OCN2C(=O)C3=C(CCCC3)C2=O)C1(C)C (configuration not stated) | 0.965 (inactive)
CCOP(=O)(SC(C)CC)SC(C)CC (configuration not stated) | 0.993 (inactive)
Oc1ccc(Cl)c(Cl)c1Cl | 1 (inactive)
CSc1nnc(C(C)(C)C)c(=O)n1N | 0.996 (inactive)
Oc1c(Cl)ccc(Cl)c1Cl | 0.987 (inactive)
CCC1COC(Cn2cncn2)(c2ccc(Cl)cc2Cl)O1 (configuration not stated) | 0.982 (inactive)
O=[N+]([O-])/N=C1\NCCN1Cc1ccc(Cl)nc1 | 0.984 (inactive)
CCCCCCCCCCCCCN1CC(C)OC(C)C1 (configuration not stated) | 0.993 (inactive)
O=[N+]([O-])c1ccc(Oc2ccc(Cl)cc2Cl)cc1 | 0.99 (inactive)
COc1cc(OC)nc(NC(=O)NS(=O)(=O)c2cc(NC=O)ccc2C(=O)N(C)C)n1 | 0.971 (inactive)
C[N+](C)(C)CCCl.[Cl-] | 1.02 (inactive)
O=c1ccc(=O)[nH][nH]1 | 1 (inactive)
CCC(C)(c1ccc(O)cc1)c1ccc(O)cc1 | 0.973 (inactive)
Cc1cc(C(F)(C(F)(F)F)C(F)(F)F)ccc1NC(=O)c1cccc(I)c1C(=O)NC(C)(C)CS(C)(=O)=O | 1.02 (inactive)
